Data reported in PubChem BioAssay (NCATS).
Results filed as inconclusive are left out. A call without a number means that no potency is given here. Active and inactive are the calls of the source. The call rests on the fitted dose curve; in most records, active means well fitted inhibition curve with a large enough effect; inconclusive means small, poorly fitted or top-dose-only effect; inactive means flat fitted curve, though single readings scatter.

Each molecule was assayed against Calcium and integrin-binding protein 1 (Homo sapiens) (UniProt Q99828) (assay: Primary qHTS for Identification of Calcium Integrin Binding Protein 1 (CIB1) Competitor (AID 1508620; further: top concentration of the series differs between compounds)). Details: CIB1-GST / FITC-alphaIIb peptide fluorescence polarization; series mostly up to 114 µM.
Procedure, shortened: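 Fluorescence polarization competition: GST-tagged CIB1 (1 uM final) preincubated with compound 15 min at room temperature, then FITC-labelled alphaIIb peptide (100 nM final) added. After 15 min at room temperature, polarization read at Ex 480/Em 540.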

Chain of Calcium and integrin-binding protein 1 (Homo sapiens) (Q99828 whole entry, looked up): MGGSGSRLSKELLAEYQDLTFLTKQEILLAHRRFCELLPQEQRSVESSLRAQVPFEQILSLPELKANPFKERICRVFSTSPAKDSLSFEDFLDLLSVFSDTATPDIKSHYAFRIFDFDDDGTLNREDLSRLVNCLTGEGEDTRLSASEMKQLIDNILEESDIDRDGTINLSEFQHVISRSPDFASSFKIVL

SMILES	Potency
CC(=O)Nc1sc2c(c1-c1ccc(C#N)cc1)CCNC2	inactive
Cn1nnnc1Sc1ncnc2scc(I)c12	inactive
COc1ccc(C2=Nn3c(nnc3-c3ccccc3C)SC2)cc1OC	inactive
O=C(O)c1ccc(O)c2ncc(N3CCCCC3)cc12	inactive
O=C1NS(=O)(=O)C(c2ccccc2)C1c1ccccc1 (stereo not given)	inactive
Cc1cc(C)nc(NC(=S)N2CCN(c3nncs3)CC2)c1	inactive
O=S(=O)(c1ccccc1)N1CCN(c2nc(C3CC3)nc3ccccc23)CC1	inactive
Cc1nnc(-c2cnn(C)c2N)n1Cc1cncn1C	inactive
Cc1cc2c(s1)c1cnn(Cc3cc(F)c(F)c(F)c3)c(=O)c1n2C	inactive
COc1cc(OC)cc(-c2csc(N3CCC(C(N)=O)CC3)n2)c1	inactive
Cc1ccc(OCCn2c(CCNC(=O)c3cccc(Br)c3)nc3ccccc32)cc1	inactive
COc1ccc(NC(=S)N2CCN(c3cccc(C(F)(F)F)c3)CC2)nc1	inactive
O=C(O)c1sc2c(c1-c1nc3ccccc3s1)CCNC2	inactive
O=C(Nc1ccc2sccc2c1)Nc1nnc(-c2cccnc2)s1	inactive
Oc1cccc2cc(NCc3ccccc3F)cnc12	inactive
O=C(Nc1ccc2ccccc2c1)Nc1nnc(-c2ccc(F)cc2)s1	inactive
Cc1ccc(-c2nc3ccccc3s2)cc1NC(=O)c1ccc(-c2cccc(Cl)c2)o1	inactive
Cc1cc2c(s1)c1cnn(Cc3ccc(Cl)cc3)c(=O)c1n2C	inactive
O=C(NCc1ccccc1)Nc1nnc(-c2ccncc2)s1	inactive
O=S(=O)(NC1CCN(S(=O)(=O)c2c(F)cccc2F)C1)c1ccc2c(c1)OCCO2 (stereo not given)	inactive
